In the supplement of paper PMC11732987, “Enantioselective OTUD7B fragment discovery through chemoproteomics screening and high-throughput optimisation” (Communications Chemistry, 2025):

Legend:
Experiment in all cases: log2 ratio of Biotin-Ahx-Ub-VS probe labelling (fragment/DMSO); higher = less target engagement (more negative = stronger competition), active = hit call of the paper (q ≤ 0.05, log2 ratio ≤ -1)
Conditions in all cases: compound concentration: 200 uM; treatment time: 3 h
[1] = molecular target: T1, USP42 (UniProt Q9H9J4)
T1 sequence (whole entry): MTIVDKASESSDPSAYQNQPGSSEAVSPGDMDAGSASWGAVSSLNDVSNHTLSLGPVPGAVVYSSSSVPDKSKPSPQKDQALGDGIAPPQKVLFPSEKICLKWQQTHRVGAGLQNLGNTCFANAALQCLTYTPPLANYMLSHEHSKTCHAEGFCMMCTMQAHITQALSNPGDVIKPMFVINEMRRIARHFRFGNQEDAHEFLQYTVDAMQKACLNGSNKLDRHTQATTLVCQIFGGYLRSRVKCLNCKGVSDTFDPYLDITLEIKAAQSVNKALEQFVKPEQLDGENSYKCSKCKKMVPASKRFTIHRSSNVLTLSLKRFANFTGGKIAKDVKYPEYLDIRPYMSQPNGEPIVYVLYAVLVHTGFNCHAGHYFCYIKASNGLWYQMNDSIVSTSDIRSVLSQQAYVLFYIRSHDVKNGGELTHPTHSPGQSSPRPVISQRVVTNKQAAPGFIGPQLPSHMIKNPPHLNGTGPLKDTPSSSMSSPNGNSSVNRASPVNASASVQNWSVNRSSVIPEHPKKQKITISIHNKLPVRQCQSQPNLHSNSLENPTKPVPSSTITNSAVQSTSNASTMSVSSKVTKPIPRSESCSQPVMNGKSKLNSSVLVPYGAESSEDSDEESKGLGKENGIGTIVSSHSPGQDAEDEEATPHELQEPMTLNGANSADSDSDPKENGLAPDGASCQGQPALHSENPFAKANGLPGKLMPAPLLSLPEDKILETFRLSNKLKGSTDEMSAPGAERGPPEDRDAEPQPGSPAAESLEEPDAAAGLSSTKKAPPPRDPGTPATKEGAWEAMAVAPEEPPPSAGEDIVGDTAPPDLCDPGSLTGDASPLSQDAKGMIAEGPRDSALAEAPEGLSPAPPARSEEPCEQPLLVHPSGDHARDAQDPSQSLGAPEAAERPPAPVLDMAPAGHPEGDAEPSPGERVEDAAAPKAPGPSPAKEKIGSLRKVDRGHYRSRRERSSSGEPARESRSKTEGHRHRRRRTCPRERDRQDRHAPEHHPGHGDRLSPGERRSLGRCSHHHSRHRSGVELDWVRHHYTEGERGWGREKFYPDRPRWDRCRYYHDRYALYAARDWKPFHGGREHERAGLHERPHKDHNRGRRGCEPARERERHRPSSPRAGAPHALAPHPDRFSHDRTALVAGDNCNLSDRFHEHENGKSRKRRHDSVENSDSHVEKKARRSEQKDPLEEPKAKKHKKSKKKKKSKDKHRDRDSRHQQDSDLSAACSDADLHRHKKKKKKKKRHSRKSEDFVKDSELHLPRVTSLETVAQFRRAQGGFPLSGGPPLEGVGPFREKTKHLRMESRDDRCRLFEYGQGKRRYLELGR
Procedure, shortened: (§1)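 Each value is an average log2 ratio of fragment to vehicle, tested by unpaired t-test. The underlying Spectronaut label-free quantities were global-median-normalised, and only proteins with ≥2 unique peptides were included. Triplicate HEK293T lysate samples (495 µg) were exposed to fragment at 200 µM or vehicle for 3 h, then to Biotin-Ahx-Ub-VS at 0.5 µM final for 1 h, before NeutrAvidin enrichment of labelled DUBs, LysC and trypsin digestion, and diaPASEF LC-MS/MS.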

[2] = molecular target: USP46 (UniProt P62068)
Procedure, shortened: as §1

[3] = molecular target: T2, USP47 (UniProt Q96K76)
T2 sequence (whole entry): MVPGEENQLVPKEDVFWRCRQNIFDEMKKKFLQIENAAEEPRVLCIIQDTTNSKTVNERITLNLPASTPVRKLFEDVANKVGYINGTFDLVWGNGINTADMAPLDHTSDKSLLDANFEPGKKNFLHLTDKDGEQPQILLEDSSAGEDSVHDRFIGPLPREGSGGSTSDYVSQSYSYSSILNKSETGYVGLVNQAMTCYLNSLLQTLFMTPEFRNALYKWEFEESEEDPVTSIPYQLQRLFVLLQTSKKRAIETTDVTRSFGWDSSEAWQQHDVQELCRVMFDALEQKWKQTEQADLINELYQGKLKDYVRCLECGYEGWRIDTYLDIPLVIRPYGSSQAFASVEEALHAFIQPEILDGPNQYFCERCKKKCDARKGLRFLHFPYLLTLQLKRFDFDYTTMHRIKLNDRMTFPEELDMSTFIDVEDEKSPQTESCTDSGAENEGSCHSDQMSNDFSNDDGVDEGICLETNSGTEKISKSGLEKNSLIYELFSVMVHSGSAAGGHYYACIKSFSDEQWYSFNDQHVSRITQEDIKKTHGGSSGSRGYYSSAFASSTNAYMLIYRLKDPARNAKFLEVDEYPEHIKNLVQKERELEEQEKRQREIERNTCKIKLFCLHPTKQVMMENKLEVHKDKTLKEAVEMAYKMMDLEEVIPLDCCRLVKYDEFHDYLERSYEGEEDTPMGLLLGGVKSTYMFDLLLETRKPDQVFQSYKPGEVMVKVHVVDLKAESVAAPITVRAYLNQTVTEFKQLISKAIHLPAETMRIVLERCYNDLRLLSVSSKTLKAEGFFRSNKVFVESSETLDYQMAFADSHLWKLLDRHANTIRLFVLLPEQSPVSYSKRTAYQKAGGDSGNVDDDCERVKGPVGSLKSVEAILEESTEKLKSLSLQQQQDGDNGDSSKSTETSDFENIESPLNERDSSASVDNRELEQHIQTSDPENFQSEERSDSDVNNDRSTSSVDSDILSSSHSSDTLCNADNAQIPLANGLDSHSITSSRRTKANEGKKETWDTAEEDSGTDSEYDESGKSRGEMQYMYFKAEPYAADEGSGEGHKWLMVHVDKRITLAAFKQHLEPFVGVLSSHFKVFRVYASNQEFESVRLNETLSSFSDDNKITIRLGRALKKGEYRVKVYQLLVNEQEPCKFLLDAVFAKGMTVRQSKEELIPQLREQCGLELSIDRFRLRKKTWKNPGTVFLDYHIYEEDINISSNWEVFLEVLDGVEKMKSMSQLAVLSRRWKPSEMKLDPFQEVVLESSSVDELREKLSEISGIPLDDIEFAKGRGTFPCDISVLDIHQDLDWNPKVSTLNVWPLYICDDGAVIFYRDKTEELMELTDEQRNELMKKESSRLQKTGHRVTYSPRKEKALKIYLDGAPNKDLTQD
Procedure, shortened: as §1

[4] = molecular target: T3, USP48 (UniProt Q86UV5)
T3 sequence (whole entry): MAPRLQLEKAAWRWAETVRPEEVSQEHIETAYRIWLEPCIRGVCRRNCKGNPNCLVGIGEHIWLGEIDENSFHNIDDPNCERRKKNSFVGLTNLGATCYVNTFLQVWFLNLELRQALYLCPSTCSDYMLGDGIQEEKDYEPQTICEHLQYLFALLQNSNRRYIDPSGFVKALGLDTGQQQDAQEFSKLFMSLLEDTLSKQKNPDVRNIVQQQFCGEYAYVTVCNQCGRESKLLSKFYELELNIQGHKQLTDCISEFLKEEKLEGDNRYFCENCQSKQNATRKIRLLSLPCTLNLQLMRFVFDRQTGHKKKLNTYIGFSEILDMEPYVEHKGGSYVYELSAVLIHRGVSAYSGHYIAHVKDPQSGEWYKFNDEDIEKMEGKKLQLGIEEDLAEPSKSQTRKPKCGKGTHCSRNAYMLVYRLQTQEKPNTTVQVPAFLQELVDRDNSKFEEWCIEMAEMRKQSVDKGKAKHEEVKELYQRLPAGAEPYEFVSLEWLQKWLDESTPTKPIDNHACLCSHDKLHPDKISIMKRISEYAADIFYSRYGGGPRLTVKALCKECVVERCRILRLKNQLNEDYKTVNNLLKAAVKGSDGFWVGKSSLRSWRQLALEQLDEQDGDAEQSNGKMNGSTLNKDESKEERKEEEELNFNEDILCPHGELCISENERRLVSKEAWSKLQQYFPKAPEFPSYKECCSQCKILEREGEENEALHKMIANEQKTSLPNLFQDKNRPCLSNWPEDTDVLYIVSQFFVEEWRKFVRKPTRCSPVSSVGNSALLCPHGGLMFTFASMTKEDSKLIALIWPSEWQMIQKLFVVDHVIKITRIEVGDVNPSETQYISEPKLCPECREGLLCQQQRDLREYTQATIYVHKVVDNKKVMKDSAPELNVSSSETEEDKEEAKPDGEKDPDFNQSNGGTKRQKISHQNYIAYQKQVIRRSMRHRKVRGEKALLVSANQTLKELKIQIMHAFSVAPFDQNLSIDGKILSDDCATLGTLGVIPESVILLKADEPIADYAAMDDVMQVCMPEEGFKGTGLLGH
Procedure, shortened: as §1

[5] = molecular target: T4, USP5 (UniProt P45974)
T4 sequence (whole entry): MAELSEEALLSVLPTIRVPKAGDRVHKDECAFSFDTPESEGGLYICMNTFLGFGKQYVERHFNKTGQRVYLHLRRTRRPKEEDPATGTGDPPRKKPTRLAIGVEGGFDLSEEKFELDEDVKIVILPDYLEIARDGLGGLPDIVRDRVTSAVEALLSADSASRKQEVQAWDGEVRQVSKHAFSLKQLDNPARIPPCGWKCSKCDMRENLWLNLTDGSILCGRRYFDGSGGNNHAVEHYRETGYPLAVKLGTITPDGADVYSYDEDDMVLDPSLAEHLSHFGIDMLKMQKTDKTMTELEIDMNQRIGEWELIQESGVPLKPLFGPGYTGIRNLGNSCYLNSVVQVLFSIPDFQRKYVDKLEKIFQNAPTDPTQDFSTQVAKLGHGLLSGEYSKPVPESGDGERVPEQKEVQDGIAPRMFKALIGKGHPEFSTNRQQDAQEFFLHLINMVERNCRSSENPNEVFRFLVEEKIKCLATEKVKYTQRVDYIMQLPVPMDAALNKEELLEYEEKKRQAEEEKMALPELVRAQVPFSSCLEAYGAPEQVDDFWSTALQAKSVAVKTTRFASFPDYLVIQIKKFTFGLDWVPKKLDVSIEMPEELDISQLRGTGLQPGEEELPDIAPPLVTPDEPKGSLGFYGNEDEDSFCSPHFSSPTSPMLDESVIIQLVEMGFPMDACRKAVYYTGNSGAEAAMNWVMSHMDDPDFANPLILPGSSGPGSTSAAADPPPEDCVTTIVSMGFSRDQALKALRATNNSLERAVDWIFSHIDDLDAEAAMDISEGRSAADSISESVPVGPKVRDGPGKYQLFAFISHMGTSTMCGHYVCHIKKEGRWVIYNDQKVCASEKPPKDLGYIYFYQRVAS
Procedure, shortened: as §1

[6] = molecular target: USP54 (UniProt Q70EL1)
Procedure, shortened: as §1

[7] = molecular target: USP7 (UniProt Q93009)
Procedure, shortened: as §1

[8] = molecular target: T5, USP8 (UniProt P40818)
T5 sequence (whole entry): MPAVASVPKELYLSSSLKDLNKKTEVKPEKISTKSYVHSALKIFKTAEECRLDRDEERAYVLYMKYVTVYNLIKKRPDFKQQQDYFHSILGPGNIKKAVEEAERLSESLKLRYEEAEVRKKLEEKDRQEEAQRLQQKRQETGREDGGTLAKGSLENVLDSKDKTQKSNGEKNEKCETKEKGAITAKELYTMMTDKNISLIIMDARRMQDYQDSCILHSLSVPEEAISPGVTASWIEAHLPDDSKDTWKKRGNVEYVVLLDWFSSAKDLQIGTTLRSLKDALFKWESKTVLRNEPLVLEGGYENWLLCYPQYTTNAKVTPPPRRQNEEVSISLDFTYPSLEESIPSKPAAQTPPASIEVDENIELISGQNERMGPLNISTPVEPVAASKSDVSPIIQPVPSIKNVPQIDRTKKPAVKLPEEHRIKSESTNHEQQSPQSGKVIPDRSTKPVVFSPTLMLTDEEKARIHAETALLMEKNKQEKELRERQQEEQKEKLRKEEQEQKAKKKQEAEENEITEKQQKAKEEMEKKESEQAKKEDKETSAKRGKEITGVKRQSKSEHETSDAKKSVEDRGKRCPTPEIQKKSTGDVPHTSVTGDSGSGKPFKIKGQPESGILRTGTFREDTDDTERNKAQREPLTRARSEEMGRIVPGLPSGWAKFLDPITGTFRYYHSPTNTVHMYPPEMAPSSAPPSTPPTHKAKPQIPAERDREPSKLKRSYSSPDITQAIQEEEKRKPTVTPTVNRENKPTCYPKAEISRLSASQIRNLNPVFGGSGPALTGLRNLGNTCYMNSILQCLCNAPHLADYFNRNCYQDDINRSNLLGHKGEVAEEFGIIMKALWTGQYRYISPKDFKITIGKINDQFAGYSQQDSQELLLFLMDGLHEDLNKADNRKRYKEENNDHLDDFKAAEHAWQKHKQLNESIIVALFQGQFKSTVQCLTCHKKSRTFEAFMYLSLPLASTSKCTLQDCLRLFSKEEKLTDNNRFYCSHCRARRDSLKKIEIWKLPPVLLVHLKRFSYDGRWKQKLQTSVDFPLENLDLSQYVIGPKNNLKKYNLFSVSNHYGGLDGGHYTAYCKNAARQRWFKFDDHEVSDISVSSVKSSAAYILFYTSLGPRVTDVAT
Procedure, shortened: as §1

[9] = molecular target: USP9X (UniProt Q93008)
Procedure, shortened: as §1

[10] = molecular target: UniProt O00487
Procedure, shortened: as §1

Measured: log2 ratio of Biotin-Ahx-Ub-VS probe labelling

Sequence of USP9X (Q93008 whole entry): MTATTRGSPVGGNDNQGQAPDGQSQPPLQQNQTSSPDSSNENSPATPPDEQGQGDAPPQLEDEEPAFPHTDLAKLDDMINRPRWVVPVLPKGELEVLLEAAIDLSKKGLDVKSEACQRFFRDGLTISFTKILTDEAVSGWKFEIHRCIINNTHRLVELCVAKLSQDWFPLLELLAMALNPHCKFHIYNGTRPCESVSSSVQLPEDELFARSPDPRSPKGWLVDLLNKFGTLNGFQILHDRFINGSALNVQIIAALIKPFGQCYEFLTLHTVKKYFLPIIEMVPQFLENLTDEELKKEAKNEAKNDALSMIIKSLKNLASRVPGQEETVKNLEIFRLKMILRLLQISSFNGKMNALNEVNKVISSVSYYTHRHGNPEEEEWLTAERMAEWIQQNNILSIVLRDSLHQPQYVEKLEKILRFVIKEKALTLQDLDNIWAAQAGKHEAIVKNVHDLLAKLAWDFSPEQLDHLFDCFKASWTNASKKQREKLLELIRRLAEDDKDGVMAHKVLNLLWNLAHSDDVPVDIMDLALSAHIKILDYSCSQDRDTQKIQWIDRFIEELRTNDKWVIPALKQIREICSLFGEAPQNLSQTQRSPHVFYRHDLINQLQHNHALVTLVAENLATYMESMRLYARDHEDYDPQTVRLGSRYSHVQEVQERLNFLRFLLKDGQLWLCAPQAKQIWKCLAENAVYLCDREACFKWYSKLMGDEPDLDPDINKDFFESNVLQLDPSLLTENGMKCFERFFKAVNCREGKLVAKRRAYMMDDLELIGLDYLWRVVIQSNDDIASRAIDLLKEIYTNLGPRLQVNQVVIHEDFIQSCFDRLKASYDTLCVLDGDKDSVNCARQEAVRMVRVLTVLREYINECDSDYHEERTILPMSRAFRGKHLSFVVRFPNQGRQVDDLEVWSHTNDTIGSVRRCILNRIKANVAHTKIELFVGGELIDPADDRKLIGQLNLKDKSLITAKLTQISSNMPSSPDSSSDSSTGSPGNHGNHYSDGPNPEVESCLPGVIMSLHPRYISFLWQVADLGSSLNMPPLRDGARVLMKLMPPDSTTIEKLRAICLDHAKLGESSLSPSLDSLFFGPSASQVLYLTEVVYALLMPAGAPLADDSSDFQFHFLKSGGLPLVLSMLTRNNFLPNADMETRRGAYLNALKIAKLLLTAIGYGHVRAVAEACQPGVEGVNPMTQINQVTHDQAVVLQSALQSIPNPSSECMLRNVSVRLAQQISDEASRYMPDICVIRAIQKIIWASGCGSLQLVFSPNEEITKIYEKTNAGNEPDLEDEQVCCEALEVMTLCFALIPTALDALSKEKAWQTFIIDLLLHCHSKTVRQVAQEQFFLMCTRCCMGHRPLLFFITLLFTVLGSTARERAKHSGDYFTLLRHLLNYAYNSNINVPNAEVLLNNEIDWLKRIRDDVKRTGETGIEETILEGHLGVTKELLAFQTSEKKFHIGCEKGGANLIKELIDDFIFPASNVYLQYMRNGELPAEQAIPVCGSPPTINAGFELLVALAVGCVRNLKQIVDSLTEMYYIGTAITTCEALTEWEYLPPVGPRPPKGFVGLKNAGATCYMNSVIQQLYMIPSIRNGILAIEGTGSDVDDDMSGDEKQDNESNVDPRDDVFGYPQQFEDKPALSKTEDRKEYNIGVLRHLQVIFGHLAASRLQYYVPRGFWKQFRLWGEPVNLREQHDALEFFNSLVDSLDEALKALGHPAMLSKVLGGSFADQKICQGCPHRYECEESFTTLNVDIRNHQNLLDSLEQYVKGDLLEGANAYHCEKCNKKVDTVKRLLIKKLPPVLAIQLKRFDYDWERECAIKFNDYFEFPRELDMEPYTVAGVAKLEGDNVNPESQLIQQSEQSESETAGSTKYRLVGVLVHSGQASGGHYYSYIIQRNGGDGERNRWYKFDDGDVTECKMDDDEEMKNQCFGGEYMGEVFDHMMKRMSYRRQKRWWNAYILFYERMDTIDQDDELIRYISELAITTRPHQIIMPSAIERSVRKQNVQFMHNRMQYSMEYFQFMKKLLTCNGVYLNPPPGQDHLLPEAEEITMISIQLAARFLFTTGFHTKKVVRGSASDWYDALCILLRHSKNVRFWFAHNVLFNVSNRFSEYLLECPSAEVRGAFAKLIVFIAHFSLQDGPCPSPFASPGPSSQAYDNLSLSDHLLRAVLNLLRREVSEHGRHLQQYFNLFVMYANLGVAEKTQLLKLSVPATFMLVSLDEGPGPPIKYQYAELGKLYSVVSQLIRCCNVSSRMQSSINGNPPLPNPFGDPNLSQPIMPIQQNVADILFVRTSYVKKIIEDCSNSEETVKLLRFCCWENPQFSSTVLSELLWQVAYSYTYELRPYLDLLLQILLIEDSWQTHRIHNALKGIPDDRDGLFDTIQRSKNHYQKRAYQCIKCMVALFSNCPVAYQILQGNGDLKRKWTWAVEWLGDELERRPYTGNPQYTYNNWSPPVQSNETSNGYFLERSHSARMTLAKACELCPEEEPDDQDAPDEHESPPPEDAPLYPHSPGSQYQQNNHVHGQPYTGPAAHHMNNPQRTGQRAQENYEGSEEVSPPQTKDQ
Sequence of UniProt O00487 (O00487 whole entry): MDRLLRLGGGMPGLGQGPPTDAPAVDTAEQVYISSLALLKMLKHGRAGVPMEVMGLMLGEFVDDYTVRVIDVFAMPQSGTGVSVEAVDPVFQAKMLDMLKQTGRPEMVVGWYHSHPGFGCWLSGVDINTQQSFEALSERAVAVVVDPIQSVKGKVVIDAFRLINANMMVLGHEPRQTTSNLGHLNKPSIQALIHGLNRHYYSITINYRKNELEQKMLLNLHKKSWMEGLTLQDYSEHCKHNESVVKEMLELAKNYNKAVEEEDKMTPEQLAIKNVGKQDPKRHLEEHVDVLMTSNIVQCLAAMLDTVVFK
Sequence of USP7 (Q93009 whole entry, looked up): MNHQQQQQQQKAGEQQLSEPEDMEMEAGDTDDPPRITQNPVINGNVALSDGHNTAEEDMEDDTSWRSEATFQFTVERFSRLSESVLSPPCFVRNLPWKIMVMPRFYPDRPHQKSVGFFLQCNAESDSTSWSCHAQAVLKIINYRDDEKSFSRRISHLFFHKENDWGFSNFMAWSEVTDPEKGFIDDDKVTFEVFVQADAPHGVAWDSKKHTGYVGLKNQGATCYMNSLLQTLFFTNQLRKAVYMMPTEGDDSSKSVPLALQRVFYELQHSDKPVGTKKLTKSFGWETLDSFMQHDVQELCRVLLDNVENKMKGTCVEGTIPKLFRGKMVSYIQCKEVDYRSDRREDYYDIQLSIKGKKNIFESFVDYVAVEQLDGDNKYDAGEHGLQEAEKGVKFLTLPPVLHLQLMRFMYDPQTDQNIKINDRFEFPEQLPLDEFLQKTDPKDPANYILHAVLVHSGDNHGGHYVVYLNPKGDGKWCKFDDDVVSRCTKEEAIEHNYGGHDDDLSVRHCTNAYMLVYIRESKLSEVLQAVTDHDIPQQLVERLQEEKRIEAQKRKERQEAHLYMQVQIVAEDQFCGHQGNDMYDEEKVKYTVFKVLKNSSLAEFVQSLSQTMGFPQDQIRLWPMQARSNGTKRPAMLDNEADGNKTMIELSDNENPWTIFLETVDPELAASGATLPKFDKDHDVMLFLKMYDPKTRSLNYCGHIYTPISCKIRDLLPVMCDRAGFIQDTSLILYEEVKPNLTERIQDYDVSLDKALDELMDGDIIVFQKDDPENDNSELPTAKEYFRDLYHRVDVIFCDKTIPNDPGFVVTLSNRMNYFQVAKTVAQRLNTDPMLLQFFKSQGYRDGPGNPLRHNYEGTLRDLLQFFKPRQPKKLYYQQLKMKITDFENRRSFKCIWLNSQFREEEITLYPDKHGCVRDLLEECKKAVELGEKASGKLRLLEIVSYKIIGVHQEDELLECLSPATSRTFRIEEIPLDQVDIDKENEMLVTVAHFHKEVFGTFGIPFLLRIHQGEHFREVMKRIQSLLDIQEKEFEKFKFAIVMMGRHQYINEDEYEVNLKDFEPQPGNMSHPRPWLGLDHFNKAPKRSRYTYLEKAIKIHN
Sequence of USP46 (P62068 whole entry): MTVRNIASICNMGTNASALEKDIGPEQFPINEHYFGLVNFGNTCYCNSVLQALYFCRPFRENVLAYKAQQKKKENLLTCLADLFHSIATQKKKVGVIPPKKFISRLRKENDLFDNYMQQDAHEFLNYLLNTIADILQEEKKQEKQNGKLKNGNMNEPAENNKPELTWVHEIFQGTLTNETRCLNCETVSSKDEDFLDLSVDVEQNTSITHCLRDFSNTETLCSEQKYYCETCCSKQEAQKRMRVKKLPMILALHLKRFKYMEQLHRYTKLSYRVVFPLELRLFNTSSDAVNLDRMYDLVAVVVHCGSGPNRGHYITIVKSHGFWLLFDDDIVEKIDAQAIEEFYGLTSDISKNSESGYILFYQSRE

Cc1noc(C)c1CNC(=O)CCl
inactive: [1] 0.262 | [2] -0.347 | [3] 0.0132 | [4] -0.547 | [5] -0.403 | [6] 1.07 | [7] -0.406 | [9] -0.717 | [10] -0.395
active: [8] -1.2
